Reference: PubChem BioAssay (NCI)
About 83,000 compounds went through this panel and 20% of them were active in at least one assay; those are over-represented in the sample as a whole.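 Testing used 96-well plates and a 48-hour single-concentration exposure. Example: -40 means 40% of the starting cells died.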 A number with no mark means an inactive call. Active and inactive are the calls of the source. How the source made its calls: active means growth percent below 10; inactive means the rest.

Key:
Assay in all cases: NCI-60 one-dose screen, 48 h (100 = growth as untreated, 0 = no growth, -100 = all killed)
Conditions in all cases: 10 µM unless noted
NCI-H23 lung = tested on: NCI-H23 lung
NCI-H322M lung = tested on: NCI-H322M lung
HOP-62 NSCLC = tested on: HOP-62 NSCLC
NCI-H460 lung = tested on: NCI-H460 lung
HOP-92 NSCLC = tested on: HOP-92 NSCLC
NCI-H522 lung = tested on: NCI-H522 lung
A549/ATCC NSCLC = tested on: A549/ATCC NSCLC
786-0 renal = tested on: 786-0 renal
DU-145 prostate = tested on: DU-145 prostate
K-562 leukemia = tested on: K-562 leukemia
MALME-3M melanoma = tested on: MALME-3M melanoma
MDA-MB-231 breast = tested on: MDA-MB-231 breast
RXF 393 renal = tested on: RXF 393 renal
SF-268 CNS = tested on: SF-268 CNS
SF-295 CNS = tested on: SF-295 CNS
SF-539 CNS = tested on: SF-539 CNS
UACC-257 melanoma = tested on: UACC-257 melanoma
M14 melanoma = tested on: M14 melanoma
HCT-15 colon = tested on: HCT-15 colon
COLO 205 colon = tested on: COLO 205 colon

Row | Compound | growth (NCI-H23 lung) | growth (NCI-H322M lung) | growth (HOP-62 NSCLC) | growth (NCI-H460 lung) | growth (HOP-92 NSCLC) | growth (NCI-H522 lung) | growth (A549/ATCC NSCLC) | growth (786-0 renal) | growth (DU-145 prostate) | growth (K-562 leukemia) | growth (MALME-3M melanoma) | growth (MDA-MB-231 breast) | growth (RXF 393 renal) | growth (SF-268 CNS) | growth (SF-295 CNS) | growth (SF-539 CNS) | growth (UACC-257 melanoma) | growth (M14 melanoma) | growth (HCT-15 colon) | growth (COLO 205 colon) [%]
1 | Cc1ccccc1CNC(=O)C1CN(c2ccc(Cl)cc2)N(c2ccc(Cl)cc2)C1=O (stereo not given) | 90.6% | 89.1% | 83.2% | 91.4% | 96.9% | 68.5% | 64.4% | 96.7% | 99.7% | 51.6% | 91.1% | 84.6% | 91.6% | 83.7% | 90.1% | 98.7% | 78.6% | 90.1% | 78.8% | 
2 | O=C(NCc1ccccc1)C1CN(c2ccc(Cl)cc2)N(c2ccc(Cl)cc2)C1=O (stereo not given) | 94% | 95.8% | 74.6% | 85.6% | 86.5% | 65.6% | 69.6% | 99.3% | 97.5% | 35.1% | 73.8% | 91.3% | 81.1% | 82.4% | 76.3% | 93.4% | 79.4% | 74.9% | 59.5% | 
3 | O=S(=O)(Nc1ncccn1)c1ccc(NC2Nc3nc4ccccc4nc3S2)cc1 (stereo not given) | 97% | 97.7% | 99.6% | 103% | 105% | 94.5% | 95.8% | 100% | 105% | 98.2% | 96.1% | 99.3% | 109% | 97.9% | 99.5% | 95.5% | 94% | 95.5% | 96.9% | 
4 | COC(=O)c1c2c(c(C)[n+]([O-])c1C)C(=O)C(NCc1ccc(Br)cc1)=CC2=O | 11% | 28.7% | 31.4% | 3.51% (active) | 78.1% | 42.8% | 18.2% | 48.8% | 53.3% | 32% | -70.1% (active) | 4.21% (active) | 41.4% | 16.2% | 19.3% | 8.36% (active) | -52.3% (active) | 4.19% (active) | 7.94% (active) | 
5 | O=c1c2cccc(F)c2sc2c(N3CCNCC3)nc3ccccc3c12 | 51% | 37.9% | 37.2% | -77.2% (active) | 35.3% | 48.6% | 21.8% | 37% | 22.3% | -42.1% (active) | 53.5% | 34.6% | 42.4% | 41.4% | 74.6% | 48.9% | 8.99% (active) | -27.4% (active) | 5.87% (active) | 
6 | O=c1c2cc(F)ccc2sc2c(NCCN3CCCC3)nc3ccccc3c12 | 77.1% | 69% | 67.6% | 12.3% | 27.5% | 63.8% | 53.7% | 55.6% | 45.8% | -43.2% (active) | 83% | 30.8% | 38.3% | 47% | 85.6% | 61.8% | 92% | 15.1% | 27.6% | 
7 | NCCNc1nc2ccccc2c2c(=O)c3cc(F)cc(Cl)c3sc12 | 75.4% | -27.1% (active) | -51.7% (active) | -90% (active) | 40.8% | -44.8% (active) | -72.9% (active) | -90.4% (active) | -92.6% (active) | -62.7% (active) | 89.6% | -79.2% (active) | 67% | -42.4% (active) | 98.2% | 58.6% | 103% | -76.6% (active) | -83.4% (active) | 
8 | CCCCN1CCN(c2ccc3nc(-c4ccc5nc(-c6ccc(C(F)(F)F)cc6)[nH]c5c4)[nH]c3c2)CC1 | -85.1% (active) | -94.1% (active) | -78.5% (active) | -79.9% (active) | -13.5% (active) | -38.2% (active) | -71.9% (active) | -84.9% (active) | -95.5% (active) | -65.8% (active) | -74.2% (active) | -88.9% (active) | -82% (active) | -71.8% (active) | -84% (active) | -92.8% (active) | -16.2% (active) | -63.5% (active) | -79% (active) | 
9 | COc1ccc(C2=C(c3cccc(OC)c3)C(=O)c3ccc(C)nc3C2=O)cc1 | 37.5% | 76.4% | 34.4% | 13.4% | 80% | 40.9% | 40.8% | 67.8% | 54.3% | 19.9% | 52.4% | 29.4% | 33.3% | 48% | 56.2% | 43% | 67.8% | 42% | 18.6% | 
10 | O=C(/C=C/c1ccc(Cl)cc1)c1ccc(Nc2nc(NCCO)nc(Nc3ccc(Cl)cc3)n2)cc1 | 87.6% | 86.7% | 80.3% | 54.3% | 63.1% | 77.8% | 51.2% | 26.9% | 67.7% | 37.6% | 90.3% | 62.4% | 54.3% | 60.2% | 87.2% | 64.8% | 95.8% | 64.1% | 25.9% | 
11 | COc1cc(C2C(C#N)=C(N)OC3=C2C(=O)c2ccccc2C3=O)cc(OC)c1O (stereo not given) | 32.5% | 47.7% | 34.2% | 12.7% | 43.7% | -10.1% (active) | 52.3% | 35.4% | 17.8% |  | 54.7% | 57.1% |  | 42.2% | 29.3% | 0.132% (active) | 55.9% | 21.1% | 23.6% | 44.6
12 | COc1cc(C2CC(c3ccc(Nc4nc(NCCO)nc(N5CCOCC5)n4)cc3)=NN2c2cc(Cl)cc(Cl)c2)cc(OC)c1OC (stereo not given) | 56.7% | 72.6% | 67.2% | 22.2% | 32.7% | 66% | 36.6% | 12.5% | 67.5% | 21.9% | 77.6% | 49.2% | 5.08% (active) | 49.4% | 50.1% | 41.4% | 80.2% | 64.9% | 31.5% | 
13 | Cc1sc2ncn(CC(=O)Nc3ccc(S(N)(=O)=O)cc3)c(=O)c2c1C | 102% | 96.8% | 101% | 105% | 102% | 92.5% | 98% | 101% | 112% | 103% | 102% | 102% | 114% | 97.9% | 104% | 96% | 97.7% | 114% | 102% | 
14 | COc1ccc(N2C(=O)CC(c3cc(OC)c(OC)c(OC)c3)C3C2=NC(=O)N3C)cc1 (stereo not given) | 110% | 105% | 108% | 108% | 105% | 97.5% | 104% | 103% | 106% |  | 105% | 109% |  | 100% | 101% | 97.9% | 98.2% | 105% | 102% | 101
15 | CNC(=O)c1cc(Oc2ccc(CC(=O)Nc3cc(C(C)(C)C)cn3C)cc2)ccn1 | 50.2% | 93% | 56% | 74.8% | 84% | 75.1% | 68.9% | 89.7% | 93.9% | 35.5% | 50.6% | 67.8% | 105% | 86.4% | 45.4% | 68.3% | 56.5% | 84.7% | 93.8% | 
16 | Clc1ccc(Nc2scc3[n+]2CCC3)cc1 | 92.7% | 101% | 99.8% | 102% | 81% | 93.5% | 92.4% | 94.9% | 101% |  | 95.9% | 95.9% |  | 93.2% | 94.5% | 97.1% | 94% | 103% | 93.4% | 120
17 | O=C(/C=C/c1ccccc1)c1ccc(Nc2nc(NCCO)nc(Nc3ccc(Cl)cc3)n2)cc1 | 82.7% | 91.6% | 93.2% | 81% | 96.2% | 83.3% | 64.6% | 83.9% | 73.6% | 36.1% | 98.7% | 71.4% | 73.2% | 73.8% | 96.1% | 73% | 94.7% | 99.9% | 8.55% (active) | 
